Compound activity from PubChem.
Most compounds without a hit are left out; they make up all but 6.7% or so of the library.
T cruzi growth-1: T. cruzi proliferation inhibition | T. cruzi beta-gal in NIH3T3, GalScreen luminescence, 90 h | inhibition, % at 8.34 µM | 77,000 tested, 5.9% active | AID 624255;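 active = mean inhibition above about 93%, with at least 55% of replicates each passing it, limit read from the data, passing the limit was not always enough; inconclusive = only one of those two conditions holds; inactive = neither condition holds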
Pf Dd2 growth: P. falciparum Dd2 growth inhibition. AID 1159554. 94,000 tested, 2.3% active. SYBR Green, 72 h; hits give low values. activity change, % at 10 µM; in the data active = activity change below about -80%; inconclusive = no clear call, values can overlap the other calls
C diff HTS: C. difficile growth inhibition | Clostridium difficile clinical isolate growth, OD600, 24 h; hits give low values | growth activity, negative = inhibition, % at 16 µg/mL (by protocol) | 86,000 tested, 0.25% active | AID 1259249;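 active = mean growth activity at or below -80% and every replicate also at or below -80%; inconclusive = mean at or below -80% but some replicate above -80%; inactive = mean growth activity above -80%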;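 also: 0% = DMSO wells and -100% = levofloxacin 16 µg/mL wells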
T cruzi growth-2: Trypanosoma cruzi proliferation inhibition; shares compounds with T cruzi growth-1; T. cruzi beta-gal in NIH3T3, GalScreen luminescence, 90 h; inhibition, % at 8.35 µM; 5,600 tested, 72% active;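 active = mean replicate inhibition above about 95% and at least 55% of replicates individually reaching it, limit read from the data; inconclusive = only one of the two criteria is met; inactive = neither criterion is met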
T cruzi growth-3: Trypanosoma cruzi proliferation inhibition; shares compounds with T cruzi growth-1; T. cruzi beta-gal in NIH3T3, GalScreen luminescence, 90 h; inhibition, % at 2.09 µM; 5,600 tested, 21% active;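 active = mean inhibition above about 95%, with at least 55% of replicates also reaching it, limit read from the data; inconclusive = meets just one of the two conditions; inactive = meets neither condition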;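 also: plate controls were neutral control median for no effect and positive control median for full effect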
NIH3T3 tox: cytotoxicity in mouse NIH/3T3 fibroblasts; NIH/3T3 viability, CellTiter-Glo ATP luminescence, 90 h; 5,600 tested, 14% active; shares compounds with T cruzi growth-1; cytotoxicity (signal decrease), % at 8.35 µM;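 active = mean signal decrease across replicates above about 35% based on untreated-well scatter, with enough replicates individually passing, limit read from the data; inconclusive = no rule stated though some were filed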;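 also: 0% = median of neutral control wells and 100% = median of positive control wells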
3T3 cytotox 2: kills mouse NIH/3T3 fibroblasts | shares compounds with T cruzi growth-1 | NIH/3T3 viability, CellTiter-Glo ATP luminescence, 90 h | inhibition, % at 24.9 µM | 5,600 tested, 56% active;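 active = mean loss of cell viability signal at or above a set limit, and enough replicates individually reaching it; inconclusive = meets only the mean limit or only the replicate share; inactive = meets neither condition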;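 also: 0% = median of neutral control wells and 100% = median of positive control wells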
Active calls of the source: *; ? = inconclusive; . = no result shown; ! = repeats disagree.

SMILES | T cruzi growth-1 | Pf Dd2 growth | C diff HTS | T cruzi growth-2 | T cruzi growth-3 | NIH3T3 tox | 3T3 cytotox 2
CNC[C@@H]1OCCCC[C@@H](C)Oc2ccc(NC(=O)Nc3ccc(C(F)(F)F)cc3)cc2C(=O)N([C@@H](C)CO)C[C@H]1C | ? | -10 | 13 | 15 | 12 | 17 | 1
COc1cccc(S(=O)(=O)N2CCCCN3[C@H](C2)[C@@H](c2ccc(C#CCC(C)C)cc2)[C@@H]3CO)c1 | 90 | -19 | 4 | . | . | . | .
C[C@@H]1CN([C@H](C)CO)C(=O)c2cc(NC(=O)Nc3cccc4ccccc34)ccc2O[C@H]1CN(C)Cc1ccccc1 | 54 | -20 | 1 | . | . | . | .
C[C@H]1CN([C@@H](C)CO)S(=O)(=O)c2ccc(/C=C/c3ccccc3)cc2O[C@H]1CN(C)C(=O)NC1CCCCC1 | 128* | -64 | -12 | 101* | 89 | -1 | 49*
CCCNC(=O)N(C)C[C@@H]1Oc2cc(C#Cc3cccc(F)c3)ccc2S(=O)(=O)N([C@H](C)CO)C[C@@H]1C | 116* | -37 | -30 | 111* | 61 | 15 | 47*
CO[C@@H]1CN(C)C(=O)c2cc(NC(=O)C3CCCC3)ccc2OC[C@H](C)N(CCC(F)(F)F)C[C@@H]1C | 0 | . | . | . | . | . | .
C/C=C/c1ccc([C@H]2[C@H]3CN(S(=O)(=O)c4cccc(C)c4)CCCCN3[C@H]2CO)cc1 | 86 | -33 | 36 | . | . | . | .
C[C@@H]1CN([C@@H](C)CO)C(=O)c2cc(NS(=O)(=O)c3ccc(Cl)cc3)ccc2O[C@H]1CN(C)CC1CC1 | ? | -4 | 4 | 1 | 20 | 8 | 31*
O=C(C[C@@H]1C[C@H]2c3cc(NC(=O)Nc4ccccc4F)ccc3O[C@H]2[C@@H](CO)O1)NCC1CC1 | 39 | -1 | -1 | . | . | . | .
CC(C)NC(=O)Nc1ccc2c(c1)C(=O)N([C@H](C)CO)C[C@@H](C)[C@H](CN(C)C(=O)NC1CCCCC1)OCCCC[C@@H](C)O2 | 96* | -41 | -6 | 93 | 41 | 5 | 6
CN(C)C(=O)c1ccc(-c2ccc3c(c2)[C@H]2[C@H](CCN2C(=O)C2CC2)[C@@H](CO)N3C)cc1 | 102* | -30 | 6 | 101* | 99* | 14 | 25
COc1ccc(-c2ccc([C@H]3[C@@H](C#N)N(C(=O)NC4CCCC4)[C@@H]3CO)cc2)cc1 | 48 | ? | 13 | . | . | . | .
C[C@@H]1CCCCO[C@@H](CN(C)C(=O)Nc2ccccc2)[C@@H](C)CN([C@@H](C)CO)C(=O)c2cc(NS(=O)(=O)c3ccc(Cl)cc3)ccc2O1 | 118* | -69 | 15 | 104* | 40 | -12 | -5
C[C@@H]1CN([C@H](C)CO)C(=O)c2cc(NS(=O)(=O)c3ccc(Cl)cc3)ccc2O[C@@H](C)CCCCO[C@H]1CN(C)Cc1ccc2c(c1)OCO2 | 106*! | -71 | . | 97* | 107* | 20 | 104*
COc1cccc(C(=O)Nc2ccc3c(c2)C(=O)N(C)C[C@@H](OC)[C@@H](C)CN(C(=O)C2CCCC2)[C@H](C)CO3)c1 | 25 | . | . | . | . | . | .
COc1ccc(NC(=O)Nc2ccc3c(c2)C(=O)N([C@H](C)CO)C[C@H](C)[C@@H](CN(C)S(=O)(=O)c2ccc(Cl)cc2)OCCCC[C@H](C)O3)cc1 | 115* | -69 | 3 | 104* | 86 | -5 | 2
C[C@@H]1CN([C@H](C)CO)C(=O)c2cc(C#Cc3ccc(F)cc3)cnc2O[C@@H]1CN(C)CC1CC1 | 102 | -56 | 14 | . | . | . | .
CN1c2ccc(C#Cc3cccnc3)cc2[C@@H]2[C@@H](CCN2S(=O)(=O)c2ccc(F)cc2)[C@H]1CO | 85 | -70 | -6 | . | . | . | .
CC(C)NC(=O)N1[C@H](CO)[C@H](c2ccc(C#CC3CCCC3)cc2)[C@@H]1C#N | 93 | -40 | -4 | . | . | . | .
C[C@@H]1CN([C@@H](C)CO)C(=O)c2cccc(NC(=O)c3ccncc3)c2O[C@H]1CN(C)CC1CCCCC1 | 78 | -44 | 8 | . | . | . | .
Cc1noc(C)c1NC(=O)Nc1ccc2c(c1)C(=O)N([C@@H](C)CO)C[C@H](C)[C@@H](CN(C)C(=O)Cc1ccccc1)OCCCC[C@@H](C)O2 | 45 | -42 | -1 | . | . | . | .
C[C@H]1CN([C@@H](C)CO)C(=O)c2cc(NC(=O)Nc3cccc4ccccc34)ccc2O[C@@H]1CN(C)Cc1ccc(C(F)(F)F)cc1 | 87* | 12 | -3 | 109* | 44 | 13 | 11
C[C@@H]1CN([C@@H](C)CO)C(=O)c2cc(NC(=O)Nc3ccccc3)ccc2O[C@@H](C)CCCCO[C@@H]1CN(C)S(=O)(=O)c1ccccc1 | -16 | -67 | . | . | . | . | .
COc1ccc(NC(=O)Nc2ccc3c(c2)C(=O)N([C@H](C)CO)C[C@@H](C)[C@H](CN(C)S(=O)(=O)c2ccc(C)cc2)OCCCC[C@@H](C)O3)cc1 | . | -75 | . | . | . | . | .
C[C@@H]1CCCCO[C@@H](CN(C)CC2CC2)[C@H](C)CN([C@@H](C)CO)C(=O)c2cc(NC(=O)Nc3ccc(F)cc3)ccc2O1 | 103* | -23 | 6 | 87 | -45 | -16 | -21
SMILES | T cruzi growth-1 | Pf Dd2 growth | C diff HTS | T cruzi growth-2 | T cruzi growth-3 | NIH3T3 tox | 3T3 cytotox 2
CCC(=O)NC[C@H]1[C@H](c2ccccc2)[C@@H](CO)N1C(=O)C1CCC1 | 8 | 11 | 5 | . | . | . | .
C[C@H]1CCCCO[C@H](CN(C)C(=O)Nc2cccc3ccccc23)[C@@H](C)CN([C@@H](C)CO)C(=O)c2cc(NC(=O)NC3CCCCC3)ccc2O1 | 99* | -18 | -6 | 108* | 112* | -38 | 6
C[C@@H]1CN([C@H](C)CO)C(=O)Cc2cc(NC(=O)Nc3ccccc3)ccc2O[C@@H]1CN(C)S(C)(=O)=O | . | -5 | 1 | . | . | . | .
C[C@H]1CCCCO[C@@H](CN(C)CC2CCCCC2)[C@@H](C)CN([C@@H](C)CO)C(=O)c2cc(NS(=O)(=O)c3ccc(F)cc3)ccc2O1 | 85 | -70 | 12 | . | . | . | .
C[C@@H]1CCCCO[C@H](CN(C)Cc2ccccc2)[C@H](C)CN([C@H](C)CO)C(=O)c2cc(NS(=O)(=O)c3ccccc3)ccc2O1 | 101* | -58 | . | 98* | 79 | -8 | 41*
Cn1cnc(S(=O)(=O)N2CCCCN3[C@H](C2)[C@@H](c2ccc(-c4ccccc4)cc2)[C@@H]3CO)c1 | 106* | 20 | -9 | 99* | -13 | 2 | 11
COc1ccc(NC(=O)Nc2ccc3c(c2)[C@H]2C[C@@H](CC(=O)N(C)C)O[C@H](CO)[C@H]2O3)cc1 | 20 | 1 | -5 | . | . | . | .
COC(=O)C[C@@H]1CC[C@@H]2[C@@H](COc3ccc(NC(=O)Nc4cc(C)cc(C)c4)cc3C(=O)N2C)O1 | 86 | . | 12 | . | . | . | .
CC=Cc1ccc2n(c1=O)C[C@H]1[C@H](CO)[C@@H](C(=O)Nc3ccc(-c4ccccc4)cc3)N(CC)[C@@H]21 (mixture of isomers) | 71 | -7 | 21 | . | . | . | .
